A selection: hits, their analogues and other compounds. The true share with any hit is near 7.4%.
3T3 cytotox = NIH 3T3 cell cytotoxicity | NIH 3T3 viability, CellTiter-Glo ATP luminescence, 48-72 h | Potency, µM (doses to about 96.7 µM), for inactives: at the top dose activity change, negative = cytotoxicity, hits mostly inhibitors | hit rate 4.3% among 94,000; note: nearly all actives have a fitted effect of over 55% in size
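Cytotoxicity is measured as loss of cellular ATP: NIH 3T3 cells (400/well) are exposed to compound for 48 or 72 hr at 37 °C, then CellTiter-Glo luminescence is imaged after 10 min at room temperature.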
hNpr1 antagonist = blocks ANP-stimulated signaling of human Npr1 receptor; hit rate 1.6% among 76,000; HEK293 hNpr1 GloSensor cGMP, ANP-stimulated luminescence; P16066; Potency, µM (series often up to 46.3 µM), for inactives: top-dose activity change, negative = inhibition, most hits filed as inhibitors; calls by dose curve; note: nearly all actives have a fitted effect of over 60% in size
Target sequence (P16066 whole entry, looked up): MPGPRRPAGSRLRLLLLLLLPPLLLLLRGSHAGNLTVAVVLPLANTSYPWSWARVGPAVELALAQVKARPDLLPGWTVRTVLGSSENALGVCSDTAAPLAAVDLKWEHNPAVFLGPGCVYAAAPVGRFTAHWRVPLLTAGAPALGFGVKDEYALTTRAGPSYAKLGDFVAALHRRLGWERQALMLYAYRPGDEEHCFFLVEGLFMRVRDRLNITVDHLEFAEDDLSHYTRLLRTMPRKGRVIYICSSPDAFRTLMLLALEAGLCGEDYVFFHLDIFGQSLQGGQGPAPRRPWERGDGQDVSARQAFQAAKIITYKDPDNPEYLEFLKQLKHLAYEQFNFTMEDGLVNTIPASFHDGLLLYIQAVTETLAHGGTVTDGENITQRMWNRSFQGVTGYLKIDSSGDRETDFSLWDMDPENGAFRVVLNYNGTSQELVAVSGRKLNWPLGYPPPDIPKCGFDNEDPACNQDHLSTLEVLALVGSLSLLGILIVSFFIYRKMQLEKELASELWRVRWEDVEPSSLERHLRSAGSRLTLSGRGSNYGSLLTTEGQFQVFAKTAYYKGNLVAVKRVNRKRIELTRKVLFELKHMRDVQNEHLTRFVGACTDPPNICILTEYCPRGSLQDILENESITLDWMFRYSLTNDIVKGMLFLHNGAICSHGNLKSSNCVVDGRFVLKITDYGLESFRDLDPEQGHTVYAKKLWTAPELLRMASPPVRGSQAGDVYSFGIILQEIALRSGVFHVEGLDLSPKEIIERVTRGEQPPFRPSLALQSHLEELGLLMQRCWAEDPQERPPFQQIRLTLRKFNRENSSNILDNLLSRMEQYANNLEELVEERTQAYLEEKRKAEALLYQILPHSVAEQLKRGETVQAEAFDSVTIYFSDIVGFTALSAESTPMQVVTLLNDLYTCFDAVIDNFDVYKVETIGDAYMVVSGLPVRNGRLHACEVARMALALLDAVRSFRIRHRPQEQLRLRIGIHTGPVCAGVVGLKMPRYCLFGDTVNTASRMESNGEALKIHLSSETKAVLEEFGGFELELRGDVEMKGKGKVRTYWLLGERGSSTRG
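Compound pre-incubated 30 min at room temperature on GloSensor-loaded HEK293 cells stably carrying hNpr1 and the pGS-40F cGMP biosensor. Stimulation uses hNppA at 0.1 nM final; luminescence is taken at baseline and 20 min post-agonist.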
Luciferase inh = blocks purified firefly luciferase enzyme activity | Potency, µM (highest dose often 115 µM), most hits filed as inhibitors | purified P. pyralis luciferase, luminescence, biochemical | P08659 | AID 1347043 | hit rate 2.5% among 76,000; note: nearly all actives have a fitted effect of over 65% in size
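Purified P. pyralis luciferase (10nM final) in 50mM Tris acetate pH 7.5, 10mM Mg acetate, 0.01% Tween-20, 0.05% BSA with 10uM D-luciferin and 10uM ATP. Compounds titrated qHTS. Luminescence imaged on CCD.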
HEK cytotox = cytotoxic compounds in HEK 293 cells | HEK 293 viability, ATP luminescence (CellTiter-Glo), 48-72 h | Potency, µM (top dose mostly 115 µM), inactives show top-dose activity change, negative = cytotoxicity, most hits filed as inhibitors | hit rate 6.6% among 94,000 | AID 1345083; note: nearly all actives have a fitted effect of over 60% in size
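CellTiter-Glo luminescence (cellular ATP) was read after 48 or 72 hr of compound exposure at 37 degree Celsius. Cells were HEK 293 plated at 250 cells/well.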
SNCA expr inh = reduces expression of the alpha-synuclein gene; AID 1671194; HEK-293 SNCA-luciferase knock-in, luminescence, 24 h; hit rate 0.17% among 140,000; Potency, µM (series often up to 57.2 µM), for inactives: at the top dose activity change, negative = inhibition, hits mostly inhibitors;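 note: plate controls were DMSO cells for no effect and cell-free wells for full effect; nearly all actives have a fitted effect of over 45% in size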
SNCA viab count = reduces viability of HEK-293 SNCA reporter cells; AID 1671193; HEK-293-SNCA-luc viability, GF-AFC fluorescence, 24 h; Potency, µM (doses to about 57.1 µM), for the others: at the highest dose activity change, negative = cytotoxicity, most hits filed as cytotoxic; hit rate 0.12% among 150,000;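 note: 0% = DMSO-treated cells and -100% = medium-only wells without cells; nearly all actives have a fitted effect of over 30% in size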
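HEK-293-SNCA-luc cells (1500/well) plated 24 h, then exposed 24 h to a dilution series; GF-AFC added 30 min at 37C, fluorescence 405/540 nm; normalised to medium-only and DMSO wells, Hill fit.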
* = called active by the depositor; i = inactive; ? = inconclusive; . = no result given; [ ] = dose if it differs, or a comment. Unless noted, calls come from the whole dose curve; as a rule, active = well fitted curve in the direction sought with a large enough effect; inconclusive = small, poorly fitted or top-dose-only effect, or another doubt; inactive = no such curve, though single readings can be large; an effect the other way counts as inactive or inconclusive. Unless noted, % is set by controls: 0 for no effect and ±100 for the full control effect; potency is the fitted concentration of half-maximal effect.

SMILES	3T3 cytotox	hNpr1 antagonist	Luciferase inh	HEK cytotox	SNCA expr inh	SNCA viab count
Cc1nnsc1C(=O)N[C@H]1CCN(C(=O)COCC(=O)O)[C@H](C(=O)N[C@H](CC(C)C)C(N)=O)C1	1%	0%	i	3%	28%	0%
CC[C@H]1CN(C(C)=O)CC[C@H]1CC(=O)Nc1nccs1	100µM*	-20%[70.6 µM]	i	112µM*	-22%[87.6 µM]	-13%[87.6 µM]
O=C(c1ccn[nH]1)N1CCC(c2nc(CCOCC3CC3)no2)C1 (stereo not given)	-12%	-2%	i	5%	29%	-5%[12.5 µM]
c1ccc(OCCNc2nc(-c3cccnc3)nc3c2CCNCC3)cc1	32µM*	?	i	?	196%	-13%
COc1cccc(-c2cn3cc(C(=O)NCCN4CCOCC4)nc3s2)c1	?	.	.	?	95%	-10%
Cc1cc(C2CC(C(=O)NCc3ccc4c(c3)OCO4)CN(C(=O)c3ccccc3)C2)ccc1F (stereo not given)	?	-17%	i	?	-10%	-4%
CC(=O)O[C@H]1CC(C)(C)CC2[C@]13CO[C@@]21CCC2[C@@]4(C)CC[C@H](O[C@@H]5OC[C@H](O[C@@H]6O[C@H](CO)[C@@H](O)[C@H](O)[C@H]6O[C@@H]6OC[C@@H](O)[C@H](O)[C@H]6O)[C@H](O)[C@H]5O[C@@H]5O[C@H](CO)[C@@H](O)[C@H](O)[C@H]5O)[C@@](C)(CO)C4CC[C@@]2(C)[C@]1(C)C[C@H]3O (stereo not given in full)	.	.	.	.	.	-29%[12.5 µM]
C#CCNC(=O)c1cc(-c2cccc(C(F)(F)F)c2)c2nncn2n1	?	.	.	10µM*	?	?
COc1ccc(-c2cc(C(=O)NCc3c(C)cc(C)[nH]c3=O)c3c(c2)N(C(C)C)CCO3)cc1OC	25µM*	5%	i	?	?	-14%
CC(C)C[C@@H]1N[C@H](C(=O)NCc2ccco2)Cc2c[nH]c3cccc1c23	100µM*	4%[70.6 µM]	i	35µM*	?	?
O=C(c1cc(-c2ccccc2)n[nH]1)N1CCCC(Cc2noc(-c3cnccn3)n2)C1 (stereo not given)	-3%	2%	i	-12%	-21%	-12%
COc1c(C)cc(NC(=O)c2ccc(CN3CCC(O)CC3)cc2)cc1C	?	-2%	i	?	4%	5%
CC(C)(C)C(=O)N1CCN(Cc2ccccc2-c2cccnc2)CC1	-29%[138 µM]	.	.	100µM*	0%[87.6 µM]	-5%[12.5 µM]
COc1cccc(-c2noc(COc3ccc(C(C)(C)C)cc3)n2)c1	.	.	.	.	4%	6%
COc1ccc(Nc2cnc3ccc(-c4ccccc4OC)nn23)cc1	?	-14%[70.6 µM]	?	79µM*	-22%[87.6 µM]	-9%[87.6 µM]
Cc1nnc(-c2cc(-c3cccc(N(C)C)c3)ccn2)n1Cc1ccccc1	50µM*	4%[70.6 µM]	?	89µM*	16%[87.6 µM]	-23%[87.6 µM]
COCC(=O)N1CCN2C(=O)c3cc(-c4cccc(C(F)(F)F)c4)ccc3NC(=O)[C@H]2C1	-25%	2%	i	?	4%	8%
CCCNC(=O)[C@@H]1CCCN1[C@@H](C(=O)NC)c1ccccc1	-9%[174 µM]	7%[70.6 µM]	i	-26%[172 µM]	?	3%[87.6 µM]
Cc1nc(-c2cccc(Cl)c2)n(CC(=O)Nc2ccc(C(F)(F)F)cc2)c(=O)c1CCO	16µM*	-22%	i	32µM*	?	?
Cc1ccc(CNC(=O)c2ccc(NC(=O)c3cc4c(=O)[nH]c(C)cn4n3)cc2)cc1	-4%	6%	11µM*	?	15%	7%
O=C(NCCc1cscn1)c1cccc(S(=O)(=O)NC[C@@H]2CCCO2)c1	-19%	9%	i	-11%	?	-8%
CCN(C(=O)CSc1nnc(-c2ccc(Cl)cc2)o1)c1ccccc1	.	.	.	.	15%	11%
O=C(N[C@H]1CCN2C(=O)c3cc(-c4ccccc4)ccc3NC(=O)[C@H]12)c1cccs1	-17%[174 µM]	-17%[70.6 µM]	i	-23%[172 µM]	-17%[87.6 µM]	-9%[87.6 µM]
CN1C(=O)C2(CCN(Cc3ccc(F)cc3)C2)c2ccccc21 (stereo not given)	?	14%[70.6 µM]	i	71µM*	?	?
Cc1nc2cnccn2c1C(=O)NCc1ccc(F)cc1F	-21%[138 µM]	.	.	1%[172 µM]	.	.
SMILES	3T3 cytotox	hNpr1 antagonist	Luciferase inh	HEK cytotox	SNCA expr inh	SNCA viab count
Cc1ccc(C(=O)N[C@H]2C[C@@H](c3nc(-c4ccc5c(c4)OCO5)no3)N(C)C2)cc1	79µM*	-1%[70.6 µM]	i	?	23%[87.6 µM]	-18%[87.6 µM]
CC1(C(=O)NCc2ccccc2)CN(Cc2ccccc2)Cc2ccc(N3CCOCC3)nc21 (stereo not given)	?	-19%	i	50µM*	-20%	-26%
O=[S+]([O-])(c1ccccc1)N1CCN(c2nccc(Nc3ccccc3Cl)n2)CC1	28µM*	.	.	?	?	-2%
O=C(CC1CCCCN(Cc2ccccc2)C1=O)Nc1ccc(F)cc1F (stereo not given)	-27%	0%	i	?	3%	14%
COc1ccc(CNC(=O)C2CCCCN2Cc2ccc(-c3ccccc3OC)cc2)cc1OC (stereo not given)	?	.	.	32µM*	.	.
COc1ccc(-c2noc(CC3CCN(C(=O)Cc4ccsc4)CC3)n2)cc1	?	?	i	45µM*	-28%	-15%
COc1ccc(CNC(=O)C2=NO[C@@H]3CN(c4ccccn4)C[C@H]23)cc1OC	-25%[138 µM]	-10%[70.6 µM]	i	?	11%[87.6 µM]	5%[87.6 µM]
COC(=O)N1CCC(C(=O)N2CCC(c3nc4ncccc4[nH]3)CC2)C1 (stereo not given)	?	.	.	35µM*	?	2%
O=C(NCc1cccc(C(F)(F)F)c1)C1CCCN1Cc1ccc(-c2cncnc2)cc1 (stereo not given)	?	.	.	50µM*	-3%	-6%
CC1(c2ccccc2)N(Cc2ccccc2)C(=O)OC12CCN(C(=O)CN1CCOCC1)CC2 (stereo not given)	14µM*	-5%	i	4%	1%	5%
Cn1ccnc1CNC[C@H]1Cn2c(-c3ccc(Cl)cc3)cnc2CO1	?	-1%[70.6 µM]	i	-25%[172 µM]	-22%[87.6 µM]	5%[87.6 µM]
COC(=O)c1cccc(NC(=O)c2ccc3c(c2)N(C)C2CCCCN2C3=O)c1 (stereo not given)	?	-3%	?	?	30%	21%[12.5 µM]
COc1cccc(CNC(=O)C2CCCN(Cc3cccc(-c4ccccc4OC)c3)C2)c1 (stereo not given)	?	.	.	?	-14%	-18%
COc1cc(=O)n2c(c1C(=O)Nc1cc(Cl)cc(Cl)c1)CCCC2	i	4%	i	11%	3%	1%
Cc1noc(C)c1C(=O)N1CC[C@H](N2CCN(C)CC2)[C@H](CCC(=O)O)C1	-1%	0%	i	i	4%	7%
C=CCn1cc2c3c(cccc31)[C@H](CC(C)C)N[C@H](C(=O)NCc1ccccc1OC)C2	25µM*	-5%[70.6 µM]	i	40µM*	?	-24%[87.6 µM]
